# Reference: publication PMC8384837, “Expanding the binding specificity for RNA recognition by a PUF domain”
# Columns and labels:
# Assay in all cases: yeast three-hybrid, YBZ-1, SC-Leu-His + 0.5 mM 3-AT, 4 days
# Conditions in all cases: tags: N-Gal4 AD-HA kept; label: inside an RPR1-promoter hybrid RNA with tandem MS2 sites; ssRNA
# PUM1 PUF domain R3-GCD = PUM1 PUF domain R3-GCD (Homo sapiens, UniProt Q14671 828-1176, C935G;R936C;Q939D)
# Method in brief: (§1)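 A centromeric plasmid in strain YBZ-1 co-expressed Pumilio-1 PUF domain libraries, randomized at the three base-contacting residues of each repeat, with matching RNA elements; the strain carries a LexA–MS2 coat fusion and a HIS3 reporter. After four days on SC-Leu (input) or SC-Leu-His + 0.5 mM 3-AT (selection), the repeat regions were PCR-amplified and Illumina-sequenced. The interaction score is the log change in variant frequency from input to selection, using log2 and a pseudocount of 1 where absent.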
# PUM1 PUF domain R3-VRE = PUM1 PUF domain R3-VRE (Homo sapiens, UniProt Q14671 828-1176, C935V;Q939E)
# Sequence of PUM1 PUF domain R3-VRE (Q14671 828-1176 C935V/Q939E): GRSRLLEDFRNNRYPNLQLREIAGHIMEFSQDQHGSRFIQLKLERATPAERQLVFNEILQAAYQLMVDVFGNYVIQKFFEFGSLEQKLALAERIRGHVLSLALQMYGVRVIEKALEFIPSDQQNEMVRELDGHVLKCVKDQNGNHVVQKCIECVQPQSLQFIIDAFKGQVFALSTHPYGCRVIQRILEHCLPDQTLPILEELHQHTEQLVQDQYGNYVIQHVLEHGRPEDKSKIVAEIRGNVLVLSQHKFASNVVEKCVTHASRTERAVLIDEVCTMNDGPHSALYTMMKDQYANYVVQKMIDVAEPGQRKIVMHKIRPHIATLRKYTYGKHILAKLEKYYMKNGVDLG
# Method in brief: as §1
# PUM1 PUF domain R3-LWM = PUM1 PUF domain R3-LWM (Homo sapiens, UniProt Q14671 828-1176, C935L;R936W;Q939M)
# Sequence of PUM1 PUF domain R3-LWM (Q14671 828-1176 C935L/R936W/Q939M): as the sequence (Q14671 828-1176 C935V/Q939E) above, with V108L, R109W, E112M counted along it
# Method in brief: as §1
# PUM1 PUF domain R1-RWV = PUM1 PUF domain R1-RWV (Homo sapiens, UniProt Q14671 828-1176, S863R;R864W;Q867V)
# Sequence of PUM1 PUF domain R1-RWV (Q14671 828-1176 S863R/R864W/Q867V): as the sequence (Q14671 828-1176 C935V/Q939E) above, with S36R, R37W, Q40V, V108C, E112Q counted along it
# Method in brief: as §1
# PUM1 PUF domain R1-KRV = PUM1 PUF domain R1-KRV (Homo sapiens, UniProt Q14671 828-1176, S863K;Q867V)
# Sequence of PUM1 PUF domain R1-KRV (Q14671 828-1176 S863K/Q867V): as the sequence (Q14671 828-1176 C935V/Q939E) above, with S36K, Q40V, V108C, E112Q counted along it
# Method in brief: as §1
# PUM1 PUF domain R8-PWV = PUM1 PUF domain R8-PWV (Homo sapiens, UniProt Q14671 828-1176, N1122P;Y1123W;Q1126V)
# Sequence of PUM1 PUF domain R8-PWV (Q14671 828-1176 N1122P/Y1123W/Q1126V): as the sequence (Q14671 828-1176 C935V/Q939E) above, with V108C, E112Q, N295P, Y296W, Q299V counted along it
# Method in brief: as §1
# PUM1 PUF domain R4-TRA = PUM1 PUF domain R4-TRA (Homo sapiens, UniProt Q14671 828-1176, N971T;H972R;Q975A)
# Sequence of PUM1 PUF domain R4-TRA (Q14671 828-1176 N971T/H972R/Q975A): as the sequence (Q14671 828-1176 C935V/Q939E) above, with V108C, E112Q, N144T, H145R, Q148A counted along it
# Method in brief: as §1
# PUM1 PUF domain R4-LHR = PUM1 PUF domain R4-LHR (Homo sapiens, UniProt Q14671 828-1176, N971L;Q975R)
# Sequence of PUM1 PUF domain R4-LHR (Q14671 828-1176 N971L/Q975R): as the sequence (Q14671 828-1176 C935V/Q939E) above, with V108C, E112Q, N144L, Q148R counted along it
# Method in brief: as §1
# PUM1 PUF domain R4-PWA = PUM1 PUF domain R4-PWA (Homo sapiens, UniProt Q14671 828-1176, N971P;H972W;Q975A)
# Sequence of PUM1 PUF domain R4-PWA (Q14671 828-1176 N971P/H972W/Q975A): as the sequence (Q14671 828-1176 C935V/Q939E) above, with V108C, E112Q, N144P, H145W, Q148A counted along it
# Method in brief: as §1
# Sequence of PUM1 PUF domain R3-GCD (Q14671 828-1176 C935G/R936C/Q939D): as the sequence (Q14671 828-1176 C935V/Q939E) above, with V108G, R109C, E112D counted along it
sequence,measurement,setting,value
GGCUAGAACUAGUGGAUCCCCCGGCGCCCGGCGGCUCGAGCCCGGGUAAGUGUAAGUAGUCUGCAUGCCGCCGGGCGCCAUGCCUGCAGGUCGACUCUAGAAAACAUG,binding signal,PUM1 PUF domain R3-GCD,3.94 log2 enrichment (interaction score)
same,binding signal,PUM1 PUF domain R3-VRE,4.15 log2 enrichment (interaction score)
same,binding signal,PUM1 PUF domain R3-LWM,5.54 log2 enrichment (interaction score)
GGCUAGAACUAGUGGAUCCCCCGGCGCCCGGCGGCUCGAGCCCGGGUAAGUGUAAAUCGUCUGCAUGCCGCCGGGCGCCAUGCCUGCAGGUCGACUCUAGAAAACAUG,binding signal,PUM1 PUF domain R1-RWV,3.55 log2 enrichment (interaction score)
same,binding signal,PUM1 PUF domain R1-KRV,3.51 log2 enrichment (interaction score)
GGCUAGAACUAGUGGAUCCCCCGGCGCCCGGCGGCUCGAGCCCGGGUAAGUGUAAAUUGUCUGCAUGCCGCCGGGCGCCAUGCCUGCAGGUCGACUCUAGAAAACAUG,binding signal,PUM1 PUF domain R1-RWV,2.59 log2 enrichment (interaction score)
same,binding signal,PUM1 PUF domain R1-KRV,6.82 log2 enrichment (interaction score)
GGCUAGAACUAGUGGAUCCCCCGGCGCCCGGCGGCUCGAGCCCGGGUAAGCGUAAAUAGUCUGCAUGCCGCCGGGCGCCAUGCCUGCAGGUCGACUCUAGAAAACAUG,binding signal,PUM1 PUF domain R8-PWV,2.69 log2 enrichment (interaction score)
GGCUAGAACUAGUGGAUCCCCCGGCGCCCGGCGGCUCGAGCCCGGGUAAGUGUAAAUAGUCUGCAUGCCGCCGGGCGCCAUGCCUGCAGGUCGACUCUAGAAAACAUG,binding signal,PUM1 PUF domain R8-PWV,3.54 log2 enrichment (interaction score)
same,binding signal,PUM1 PUF domain R3-VRE,3.18 log2 enrichment (interaction score)
same,binding signal,PUM1 PUF domain R4-TRA,3.73 log2 enrichment (interaction score)
GGCUAGAACUAGUGGAUCCCCCGGCGCCCGGCGGCUCGAGCCCGGGUAAGUGUAUAUAGUCUGCAUGCCGCCGGGCGCCAUGCCUGCAGGUCGACUCUAGAAAACAUG,binding signal,PUM1 PUF domain R4-LHR,4.01 log2 enrichment (interaction score)
same,binding signal,PUM1 PUF domain R4-PWA,5.17 log2 enrichment (interaction score)
GGCUAGAACUAGUGGAUCCCCCGGCGCCCGGCGGCUCGAGCCCGGGUAAGUGUACAUAGUCUGCAUGCCGCCGGGCGCCAUGCCUGCAGGUCGACUCUAGAAAACAUG,binding signal,PUM1 PUF domain R4-TRA,0.18 log2 enrichment (interaction score)
GGCUAGAACUAGUGGAUCCCCCGGCGCCCGGCGGCUCGAGCCCGGGUAAGUGUAAUUAGUCUGCAUGCCGCCGGGCGCCAUGCCUGCAGGUCGACUCUAGAAAACAUG,binding signal,PUM1 PUF domain R3-LWM,4.35 log2 enrichment (interaction score)
